About 79,000 compounds went through this panel and 15% of them were active in at least one assay; those are over-represented in the sample as a whole. The source made the active and inactive calls. No stated cut-off is given here; in the data, active means growth inhibition above about 70%; inactive means the rest.
Tests used:
[1] = NCI Yeast Anticancer Drug Screen. Data for the wt1 strain (AID 149);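 further: 0% = growth of vehicle-treated wt1 cultures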; settings: S. cerevisiae wt1 strain (SPY 50644) growth inhibition, stronger effect = higher value
How it was run: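 Readout: yeast growth inhibition, normalised to vehicle controls, in the wt1 strain exposed to test compounds.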

[2] = NCI Yeast Anticancer Drug Screen. Data for the rad50EPP+ strain (AID 151);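 further: 0% = growth of vehicle-treated control cultures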; settings: S. cerevisiae rad50 mutant strain, stronger effect = higher value
How it was run: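 Strain rad50EPP+; compound exposure; % growth inhibition vs vehicle.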

[3] = NCI Yeast Anticancer Drug Screen. Data for the mgt1 strain (AID 153); settings: S. cerevisiae mgt1 mutant growth inhibition, stronger effect = higher value
How it was run: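 Read-out: yeast growth inhibition vs vehicle control. Strain mgt1, drawn from a panel altered in DNA damage repair or cell cycle control.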

[4] = NCI Yeast Anticancer Drug Screen. Data for the rad50 strain (AID 155);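 further: 0% = growth of vehicle-only cultures of the same strain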; settings: S. cerevisiae rad50 strain growth inhibition, stronger effect = higher value
How it was run: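 Compounds were tested on a yeast strain with an engineered DNA damage repair alteration; the reported value is growth inhibition normalised to vehicle treatment.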

[5] = NCI Yeast Anticancer Drug Screen. Data for the mec2-1 strain (AID 157); settings: S. cerevisiae mec2-1 strain, stronger effect = higher value
How it was run: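 Cells of the genetically defined mec2-1 yeast strain are incubated with test compound. Inhibition of growth is calculated against vehicle-treated controls.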

[6] = NCI Yeast Anticancer Drug Screen. Data for the rad14 strain (AID 159);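 further: 0% = growth of vehicle-treated control cultures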; settings: S. cerevisiae rad14 strain growth inhibition, stronger effect = higher value
How it was run: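 Compound-treated yeast with a defined DNA-repair lesion; growth inhibition normalised to vehicle-treated cultures.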

[7] = NCI Yeast Anticancer Drug Screen. Data for the sgs1 mgt1 strain (AID 161);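 further: 0% = growth of cultures given vehicle only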; settings: S. cerevisiae sgs1 mgt1 strain, stronger effect = higher value
How it was run: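 Mutant yeast exposed to compound; growth scored against vehicle-only wells.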

[8] = NCI Yeast Anticancer Drug Screen. Data for the CLN2oe strain (AID 163);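 further: 0% = growth of vehicle-only control cultures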; settings: S. cerevisiae CLN2oe strain, stronger effect = higher value
How it was run: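 Strain altered in cell-cycle control, incubated with compound; growth compared to solvent-treated controls.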

[9] = NCI Yeast Anticancer Drug Screen. Data for the cln2 rad14 strain (AID 165);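 further: 0% = growth equal to vehicle treated cultures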; settings: S. cerevisiae cln2 rad14 strain, stronger effect = higher value
How it was run: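 The screen exposed genetically defined yeast (cln2 rad14) to test compounds and scored growth inhibition relative to vehicle-treated controls.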

[10] = NCI Yeast Anticancer Drug Screen. Data for the bub3 strain (AID 167); settings: S. cerevisiae bub3 mutant strain, stronger effect = higher value
How it was run: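 Growth of a checkpoint-deficient yeast mutant is measured after compound exposure. Values represent inhibition relative to vehicle.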

[11] = NCI Yeast Anticancer Drug Screen. Data for the wt2 strain (AID 169);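 further: 0% = growth of vehicle-treated yeast cultures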; settings: S. cerevisiae wt2 strain growth inhibition, stronger effect = higher value
How it was run: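 Steps: yeast strain treated with compound; growth recorded; inhibition calculated relative to cultures given vehicle alone.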

[12] = NCI Yeast Anticancer Drug Screen. Data for the mlh1 strain (AID 171);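 further: 0% = growth of vehicle-treated control cultures of the same strain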; settings: S. cerevisiae mlh1 strain growth inhibition, stronger effect = higher value
How it was run: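 Yeast screen: mutant strain plus compound, growth scored against vehicle control wells.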

[13] = NCI Yeast Anticancer Drug Screen. Data for the sgs1 strain (AID 173);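 further: 0% = growth of vehicle-only control cultures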; settings: S. cerevisiae sgs1 mutant, stronger effect = higher value
How it was run: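 Inhibition of yeast growth served as the measure. The mutant strain was treated with each compound, and growth was normalised to cultures receiving vehicle alone.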

[14] = NCI Yeast Anticancer Drug Screen. Data for the mlh1 rad18 strain (AID 175); settings: S. cerevisiae mlh1 rad18 strain growth inhibition, stronger effect = higher value
How it was run: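 Compound-treated yeast growth, normalised to vehicle controls. Strain bears defined DNA repair mutations.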

[15] = NCI Yeast Anticancer Drug Screen. Data for the rad18 strain (AID 177); settings: S. cerevisiae rad18 mutant growth inhibition, stronger effect = higher value
How it was run: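 Inhibition values reflect reduced yeast growth compared with vehicle-treated controls, using a strain engineered with a DNA damage repair defect.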

[16] = at 5.0 µM (retest, dose inferred, filed as 0.5)
[17] = at 50.0 µM (retest, dose inferred, filed as 5.0)

Measured: growth inhibition

O=C1OC(C2=CC(=O)c3ccccc3C2=O)C(Cl)=C1Cl (stereo not drawn)
inactive: [1]; at 1.2 µM 1% | [1]; at 3.7 µM 9% | [1]; at 11.0 µM 9% | [1]; at 33.0 µM 14% | [1]; at 100.0 µM 28% | [2]; at 1.2 µM 3% | [2]; at 3.7 µM 13% | [2]; at 11.0 µM 47% | [3]; at 1.2 µM -1% | [3]; at 3.7 µM 0% | [3]; at 11.0 µM 1% | [3]; at 33.0 µM 12% | [3]; at 100.0 µM 24% | [4]; at 1.2 µM 0% | [4]; at 3.7 µM 1% | [4]; [16] 5% | [4]; at 11.0 µM 11% | [4]; at 33.0 µM 30% | [4]; [17] 44% | [4]; at 100.0 µM 47% | [5]; at 1.2 µM -1% | [5]; at 3.7 µM 6% | [5]; [16] 1% | [5]; at 11.0 µM 14% | [5]; at 33.0 µM 34% | [5]; [17] 47% | [5]; at 100.0 µM 56% | [6]; at 1.2 µM 0% | [6]; at 3.7 µM 4% | [6]; at 11.0 µM 12% | [6]; at 33.0 µM 37% | [6]; at 100.0 µM 69% | [7]; [16] 17% | [8]; at 1.2 µM -2% | [8]; at 3.7 µM -13% | [8]; at 11.0 µM -4% | [8]; at 33.0 µM 12% | [8]; at 100.0 µM 30% | [9]; [16] 0% | [9]; [17] 51% | [10]; at 1.2 µM 3% | [10]; at 3.7 µM -1% | [10]; [16] -1% | [10]; at 11.0 µM -2% | [10]; at 33.0 µM 2% | [10]; [17] 6% | [10]; at 50.0 µM 57.4% | [10]; at 100.0 µM 12% | [11]; at 1.2 µM 1% | [11]; at 3.7 µM 1% | [11]; at 11.0 µM 4% | [11]; at 33.0 µM 13% | [11]; at 100.0 µM 36% | [12]; at 1.2 µM -2% | [12]; at 3.7 µM 3% | [12]; at 11.0 µM 6% | [12]; at 33.0 µM 22% | [12]; at 100.0 µM 13% | [13]; at 1.2 µM 4% | [13]; at 3.7 µM 13% | [13]; at 11.0 µM 48% | [14]; [16] 11% | [15]; at 1.2 µM 31%
active: [2]; at 33.0 µM 81% | [2]; at 100.0 µM 82% | [4]; at 50.0 µM 86.3% | [5]; at 50.0 µM 80.9% | [7]; [17] 78% | [7]; at 50.0 µM 95.5% | [9]; at 50.0 µM 95.3% | [13]; at 33.0 µM 79% | [13]; at 100.0 µM 87% | [14]; [17] 77% | [14]; at 50.0 µM 94.8% | [15]; at 3.7 µM 79% | [15]; at 11.0 µM 92% | [15]; at 33.0 µM 95% | [15]; at 100.0 µM 94%

Reference: PubChem BioAssay (NCI)
